The whole screen tested about 190,000 compounds, of which about 1,300 (0.68%) were called active. No stated cut-off is given here; in the data, active means inhibition above about 50%; inactive means the rest. The sample as a whole holds a higher share of actives than the screen did.

Chain of Mannose-6-phosphate isomerase (Homo sapiens) (P34949 whole entry, looked up): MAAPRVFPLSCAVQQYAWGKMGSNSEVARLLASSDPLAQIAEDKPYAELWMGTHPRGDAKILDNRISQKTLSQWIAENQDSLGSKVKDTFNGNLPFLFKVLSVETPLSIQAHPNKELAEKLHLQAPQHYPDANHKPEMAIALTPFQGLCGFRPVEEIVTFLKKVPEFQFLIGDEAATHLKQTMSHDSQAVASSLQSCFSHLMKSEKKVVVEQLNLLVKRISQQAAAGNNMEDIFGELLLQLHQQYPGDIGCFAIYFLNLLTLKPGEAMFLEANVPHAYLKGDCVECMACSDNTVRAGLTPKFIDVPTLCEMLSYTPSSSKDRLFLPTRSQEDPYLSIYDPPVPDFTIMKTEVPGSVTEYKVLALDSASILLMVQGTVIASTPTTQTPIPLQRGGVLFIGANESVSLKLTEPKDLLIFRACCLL

This assay addresses Mannose-6-phosphate isomerase (Homo sapiens) (UniProt P34949). Nature of the assay: human PMI inhibitors, high substrate, primary screen, biochemical, fluorescence intensity, high mannose 6-phosphate (AID 1220). The note with it: recombinant PMI enzyme, coupled fluorescence intensity; at 20 µM; stronger effect = higher value.
For `CC(=O)Cc1nsc(Nc2cccc(C)c2)n1`, the inhibition was 6.5% (inactive). Consider `O=C(NCc1ccc(N2CCCC2=O)cc1)c1cn(CCc2ccccc2)nn1`, for which the inhibition was 3.8% (inactive). Take `CCS(=O)(=O)c1ccc2oc(SCC(=O)Nc3ccc(OC)cc3OC)nc2c1`: the inhibition was 14.5% (inactive). The result for `Cc1ccc(NC(=O)c2cc3c(s2)CCC3)cc1S(=O)(=O)N1CCOCC1` reads 8.8% (inactive). The result for `COc1ccc2ccccc2c1C(=O)/C=C\c1ccoc1` reads 50% (active); that for `COc1cccc(NC(=S)N(Cc2ccc(Cl)cc2)Cc2ccc(C(=O)O)cc2)c1`, -30.6% (inactive).

For `CCC(=O)Nc1cc2c(C)cc(=O)oc2cc1C`, the inhibition is -14.2% (inactive). To `COc1ccc(N=CC2=C(O)c3ccccc3C2=O)cc1` belongs 5.6% (inactive); to `CCOC(=O)N1CCN(C(=O)c2ccc(CN(c3ccccc3)S(C)(=O)=O)cc2)CC1`, -4.3% (inactive); to `O=C(NC1CCCCC1)NC1CC2CCC(C1)N2C(=O)NCc1ccccc1` (stereo not drawn), -7.9% (inactive). The result for `N#C/C(=C\c1ccncc1)C(N)=O` reads 17.1% (inactive); that for `CC(=O)Nc1ccc(NS(=O)(=O)c2cc(C)sc2C)cc1`, 61.6% (active); that for `S=C(c1ccc2c(c1)OCO2)N1CCCC1`, 7.1% (inactive). The result for `CC1CCC2C(=O)N(c3ccc(C(=O)Oc4cccc5cccnc45)cc3)C(=O)C2C1` (stereo not drawn) reads 48.7% (inactive); that for `C=CCNc1nc(-c2c(C)nc3sccn23)cs1`, 55.2% (active); that for `Cc1ccc(C)c(CN2CCNC2=O)c1`, -0.9% (inactive). In the case of `CCCCOc1ccc(Cc2c(COCC)[nH]c(=S)[nH]c2=O)cc1`, the inhibition was -4.9% (inactive). The result for `Cc1cccc(OCC(=O)OCC(=O)c2c(N)n(C)c(=O)n(C)c2=O)c1C` reads 3.8% (inactive); that for `COCc1cc(C)nc(SCC(=O)Nc2ccccc2C)c1C#N`, -4.7% (inactive).

In the case of `CC(C)(C)NC(=S)NCc1ccc2c(c1)OCO2`, the inhibition is -10.4% (inactive). Regarding `O=C(NC(=S)Nc1nc(-c2ccc(Cl)cc2)cs1)c1cccs1`, the inhibition was -11.6% (inactive).

As for `COC(=O)c1ccc(-c2sc3nc(N4CCOCC4)c4c(c3c2N)CCCC4)o1`, the inhibition is 20.1% (inactive).

For `CN1C=CC2=C(C#N)C(N)C(C#N)(C#N)[C@H](c3ccccc3)[C@H]2C1` (stereo partly drawn), the inhibition was 61% (active). To `O=C(O)CCSc1nnc(COc2ccc([N+](=O)[O-])cc2)n1-c1ccccc1` belongs 7.5% (inactive).

On to `CCOc1ccc(NC(=O)NC2CCOC(C)(C)C2)cc1` (stereo not drawn), for which the inhibition was 11.5% (inactive).

As to `Cc1ccc(NC(=O)CS(=O)CC(=O)NCCCN(C)c2ccccc2)cc1` (stereo not drawn), the inhibition is 11.5% (inactive).

In the case of `CCC(C(=O)Nc1cnccn1)c1ccccc1` (stereo not drawn), the inhibition is 4% (inactive). Turning to `CCOC(=O)CSc1nc2c(c(=O)[nH]c(=O)n2C)n1CCc1ccccc1`, the inhibition was 8.8% (inactive).

As for `Cc1ccc2nsnc2c1NS(=O)(=O)c1c(C)ccc2nsnc12`, the inhibition is 30.6% (inactive). The result for `CC(C)(C)N(NC(=O)OCc1ccccc1)C(=O)c1ccccc1` reads 2.3% (inactive). To `COc1cc(NC(C)CCCN)c2ncccc2c1Oc1ccccc1` (stereo not drawn) belongs 56.6% (active); to `N#CC1(C#N)CC(C=O)=C(N)C1(C#N)CC(=O)C12CC3CC(CC(C3)C1)C2` (stereo not drawn), 32.5% (inactive). To `COC(=O)c1ccccc1OCCOc1ccccc1C(=O)OC` belongs 2.8% (inactive); to `COC1=C(Nc2ccccc2)C(=O)c2ccccc2C1=O`, 4.1% (inactive); to `O=C(NC1CC1)c1cc(Cl)ccc1[N+](=O)[O-]`, 12.7% (inactive). With `O=C1c2ccccc2C(=O)c2cc(S(=O)(=O)Nc3ccccc3)ccc21`, the inhibition is 60.3% (active). For the molecule `CC[n+]1c(/C=C/N(C)c2ccccc2)oc2ccccc21`, the inhibition was 36.4% (inactive). As to `Cc1ccc(S(=O)(=O)N2CCCC2C(=O)Nc2nc3ccccc3s2)cc1` (stereo not drawn), the inhibition was 17.6% (inactive). Consider `Cc1ccsc1C(=O)NNC(=O)C1CC=CCC1C(=O)O` (stereo not drawn), for which the inhibition is -4.3% (inactive). The result for `O=c1[nH]ncc(N2CCCCC2)c1Cl` reads 12.3% (inactive); that for `COc1ccc(C=Nc2ccc3[nH]ncc3c2)c(O)c1`, 59.8% (active).

For the molecule `Cc1c(Cl)c([N+](=O)[O-])nn1CC(=O)Nc1ccc2c(c1)OCO2`, the inhibition was -4.5% (inactive). To `CCN(CC)c1ccc(/C=C2/SC(=O)N(C(C)C)C2=O)o1` belongs 51.9% (active); to `CCCn1cc(S(=O)(=O)CC(=O)Nc2ccc(OCC)cc2)c2ccccc21`, 17.3% (inactive); to `CCOc1cc(N2CCOCC2)c(OCC)cc1NC(=O)c1ccc(NC(C)=O)cc1`, 26.1% (inactive). Turning to `CCOc1ccc(S(=O)(=O)N(CC(=O)NC2CCCCC2C)Cc2ccco2)cc1` (stereo not drawn), the inhibition was 3.3% (inactive). Turning to `COc1ccc(C(=O)N2CCN(Cc3ccccc3C)CC2)cc1OC`, the inhibition was -3.6% (inactive). The result for `Cc1nnc(N/N=C/c2ccccc2O)n1N` reads 52.5% (active); that for `CCOc1cc(/C=N/NC(=O)COc2ccc(Cl)cc2)ccc1OS(=O)(=O)c1ccccc1`, -94.4% (inactive). Regarding `O=C(NC12CC3CC(CC(C3)C1)C2)c1cc2nc(-c3ccco3)cc(C(F)(F)F)n2n1`, the inhibition is 7.3% (inactive). Take `COc1ccc(-n2cc(CNCCCn3ccnc3)c(-c3ccccc3Cl)n2)cc1`: the inhibition was 1.9% (inactive). For `CC(C)CN(Cc1c(O)ccc2ccccc12)CC(C)C`, the inhibition was 68.8% (active). With `CC(C)CNC(=S)N(Cc1ccco1)Cc1cc2cc3c(cc2[nH]c1=O)OCCO3`, the inhibition is 12.4% (inactive). The result for `O=C(O)[C@@H]1[C@@H]2C[C@@H]2CN1c1ncccc1[N+](=O)[O-]` reads 65.1% (active); that for `CCCn1c(CNc2ccccc2O)nc2ccccc21`, 34.6% (inactive). As for `COc1c2ccoc2c(OC[C@@H](O)C(C)(C)OC)c2oc(=O)ccc12`, the inhibition is 9.3% (inactive). To `CCn1c(SCC(=O)c2ccc(C)cc2)nnc1-c1ccoc1C` belongs -13.6% (inactive). The result for `O=C(Cc1csc(N2CCOCC2)n1)N/N=C/c1ccc(Cl)cc1Cl` reads 4.5% (inactive). `CC(C)CCN1CCN(C2CCN(c3ccc4c(c3)OCO4)CC2)CC1CCO` (stereo not drawn): the inhibition is 52.3% (active). The result for `Oc1ccc(CCC2CCCCN2Cc2nc(C3CC3)no2)cc1` (stereo not drawn) reads 5.5% (inactive); that for `CC(=O)N(C)c1ccc(NC(=S)Nc2ccccc2)cc1`, 2.5% (inactive). `Cc1nc2ccc(NC(=O)c3ccc(S(=O)(=O)N4CCOCC4)cc3)cc2s1`: the inhibition was -2.3% (inactive). In the case of `CSc1nsc(/C=C/Nc2ccc(F)cc2F)c1C#N`, the inhibition is 21.4% (inactive). For the molecule `Cc1nn(-c2ccccn2)c2c1-c1nc(N)ncc1CC2`, the inhibition is 40.6% (inactive).

Take `CCN(CC)S(=O)(=O)c1cccc(NC(=O)c2cc(=O)[nH]c3ccccc23)c1`: the inhibition was 4.5% (inactive). As for `CCCNS(=O)(=O)c1ccc(CCC(=O)Nc2ccc3c(c2)OCO3)cc1`, the inhibition is 10.1% (inactive).

As to `CN(CC(=O)Nc1ccc(F)cc1)c1ccc(S(=O)(=O)N2CCCC2)cn1`, the inhibition was 1.4% (inactive). The result for `Cc1cc(C)c2ccc(C)[n+]([O-])c2c1O` reads -26.8% (inactive); that for `Cc1ccc(S(=O)(=O)/N=C2\C(=O)c3ccccc3C([O-])=C2n2cc[n+](CCC(C)C)c2)cc1`, 50.4% (active); that for `CC(=O)c1cc(N2CCOCC2)ccc1[N+](=O)[O-]`, 2.8% (inactive). On to `COc1ccc(CCNC(=O)CCC(=O)Nc2nnc(C(C)C)s2)cc1OC`, for which the inhibition is 3.2% (inactive). The result for `NC(=O)C1=C[C@H](c2ccc(Br)cc2)C[C@H](OCc2ccc(CO)cc2)O1` reads 51% (active). The result for `O=c1c2ccccc2sn1-c1cc(S(=O)(=O)N2CCOCC2)ccc1N1CCCC1` reads 77.3% (active); that for `CC(C)C(NC(=O)c1ccccc1Cl)C(=O)OCc1nc2scc(-c3ccccc3Cl)c2c(=O)[nH]1` (stereo not drawn), -15.4% (inactive); that for `CN1/C(=N\O)c2cccc3cccc1c23`, 42.5% (inactive). With `O=[N+]([O-])c1cc2oc3c(c2c(C=NCc2ccncc2)c1O)CCCC3`, the inhibition was 52.5% (active).

`CCOC(=O)N1CCC(NC(=O)c2ccc3c(c2)N(Cc2ccc(C)cc2)CCS3)CC1`: the inhibition was 24.9% (inactive).

`Cc1nc2ccccc2c(=O)n1/N=C/c1c(O)ccc2ccccc12`: the inhibition is 17.6% (inactive).

Consider `Oc1c(Cl)cc(Cl)cc1/C=N/Nc1ncc(Br)cn1`, for which the inhibition is -22.9% (inactive).

As to `CCOC(=O)Cc1csc(NC(=O)NC2(C(F)(F)F)Oc3ccccc3O2)n1`, the inhibition is 21.4% (inactive). To `O=C(O)C1=C[C@H](c2csc3ccccc23)C[C@H](OCCCCO)O1` belongs -1.5% (inactive); to `CCCC(=O)Nc1ccccc1N1CCN(C(=O)C(C)C)CC1`, -0.1% (inactive).

Consider `Cc1noc(C(=O)Nc2ccccc2C(F)(F)F)c1Cl`, for which the inhibition is 59.4% (active). The result for `Nc1cc(=O)[nH]c(SCC(=O)Nc2cccc(Cl)c2Cl)n1` reads 4.4% (inactive); that for `COc1ccc(-c2nc(S(=O)(=O)c3ccccc3)c(N3CCOCC3)o2)cc1`, 3.3% (inactive); that for `O=C(Nc1ccc(Cl)cc1)N(Cc1nnc2n1CCCCC2)c1ccccc1`, -8.1% (inactive). To `CCN(CC)c1ccc(/C=N/Nc2ccccc2)c(O)c1` belongs -21.9% (inactive). With `CONC(=O)c1cc(OCC(F)(F)F)ccc1OCC(F)(F)F`, the inhibition was -7.9% (inactive). For `O=C(O)c1ccc(NC2=C/C(=N/S(=O)(=O)c3ccccc3)c3ccccc3C2=O)cc1`, the inhibition is -34.1% (inactive). As for `Cc1nc([N+](=O)[O-])nn1C12CC3CC(CC(Cl)(C3)C1)C2`, the inhibition was -2.6% (inactive). To `COc1ccccc1Oc1ccc2c(c1)C(=O)N(c1ccc(Br)c3cccnc13)C2=O` belongs 8.4% (inactive). For `CC(=O)N1CCCN(Cc2cn(-c3ccc(C)cc3)nc2-c2cccc(C)c2)CC1`, the inhibition was 9.1% (inactive). The result for `COc1ccc2c(c1)CC/C2=N\OC(=O)c1cccc(C)c1` reads 2.5% (inactive). To `Cc1nc(C#N)c(N/N=C/c2c(F)cccc2Cl)o1` belongs 53.3% (active); to `COc1ccc(/C=N/Nc2nccnc2Cl)cc1`, -6.9% (inactive). The result for `Oc1cccc(/C=N/Nc2cccc3cccnc23)c1` reads 20.3% (inactive); that for `Cc1ccc(Nc2nc(Nc3ccc(C)cc3)nc(SC3=NCCS3)n2)cc1`, 8.1% (inactive); that for `CCc1nc2ccc(C(=O)Nc3ccc(NC(C)=O)cc3)cc2nc1CC`, 7.1% (inactive).

By inhibition is commonly meant the relative decrease from the control value, in per cent.
